# Sampled rows, rich in hits. Any-hit rate of the full collection: about 21%.
# Pf growth 48h – P. falciparum growth inhibition at 48 hours (one generation) | AID 504832 | Potency, µM (titrated, usually from 28.7 µM), for the others: at the highest dose activity change, negative = inhibition, actives largely listed as inhibitors | 5.9% of 310,000 active | P. falciparum luciferase growth in erythrocytes, 48 h; further: potency means the concentration at half of the fitted maximal effect; on the % scale 0 is the no-effect control and ±100 the full control effect
#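 Luciferase-expressing P. falciparum in infected erythrocytes (2% hematocrit, 0.1% parasitemia final) in RPMI 1640/0.5% Albumax were exposed to compound for 48 hours at 37 C, 5% CO2; growth read as luminescence.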
# AMA1 RON2 block – inhibitors of Plasmodium falciparum AMA1-RON2 interaction; AlphaScreen AMA1-biotinylated RON2 peptide binding; Potency, µM (top dose mostly 58.2 µM), inactives show at the top dose activity change, negative = inhibition, hits mostly inhibitors; 0.2% of 360,000 active; AID 720542;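 further: potency means the concentration at half of the fitted maximal effect; 0% = vehicle wells and -100% = peptide control; nearly all actives have a fitted effect of over 45% in size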
#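 AMA1 (3D7) with his tag at 25 nM final met compounds first, then biotinylated RON2 peptide at 25 nM; detection used donor plus acceptor beads, 10 µg/mL apiece, read by AlphaScreen after 30 min at room temperature.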
# HCV inhibitor – inhibitors of hepatitis C virus infection; Huh7.5.1 HCVcc-Cre infection, luciferase reporter, 44 h; Potency, µM (series often up to 41.8 µM), for the others: top-dose activity change, negative = inhibition, most hits filed as inhibitors; 3.4% of 340,000 active; further: potency means the concentration at half of the fitted maximal effect; on the % scale 0 is the no-effect control and ±100 the full control effect
#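 Seed cells (1,000/well) for 4 h; treat with compound and infect with HCVcc-Cre, moi about 0.5. Incubate 44 h, then detect luciferase activity.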
# Pf growth 96h – inhibits malaria parasite growth, 96 h; P. falciparum luciferase reporter growth, 96 h; Potency, µM (highest dose often 28.7 µM), for the others: at the top dose activity change, negative = inhibition, most hits filed as inhibitors; 6.9% of 320,000 active; AID 504834; further: potency means the concentration at half of the fitted maximal effect; on the % scale 0 is the no-effect control and ±100 the full control effect
#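 96 h incubation, 37 C, 5% CO2, of luciferase-reporter P. falciparum-infected RBCs (2% hematocrit, 0.05% parasitemia final) with test compounds; endpoint luminescence.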
# CHX counter – affects cycloheximide protein synthesis inhibition readout, counter-screen | cell reporter, cycloheximide protein synthesis inhibition counterscreen | max response, % | 12% of 300,000 active | AID 2314; in the data active means max response mostly above about 13%, no sharp cut-off; inactive means mostly below about 14%; further: read at 38.3 µM for the half of the compounds with a filed dose; 0% is about no effect
# Shiga toxin inh – inhibitors of Shiga toxin in Vero cells; Vero cells, Shiga toxin protein synthesis inhibition reporter; inhibition, % at 38.7 µM; 9.2% of 290,000 active; AID 2315; in the data active means inhibition mostly above about 28%, no sharp cut-off; inactive means mostly below about 43%; further: 0% is about no effect
# * marks the source's active call; other numbers are inactive results; ? = inconclusive; . = no result shown; [ ] = dose if it differs, or a comment. Unless noted, the call rests on the fitted dose curve; in most records, active means well fitted curve in the direction sought with a large enough effect; inconclusive means small, poorly fitted or top-dose-only effect, or another doubt; inactive means no such curve, though single readings can be large; an effect the other way counts as inactive or inconclusive.
SMILES,Pf growth 48h,AMA1 RON2 block,HCV inhibitor,Pf growth 96h,CHX counter,Shiga toxin inh
COC(=O)C1=C(c2ccc(F)cc2OCc2ccccc2)C[C@@H]2CC[C@H]1N2C(=O)N1CCCCC1,?,2%,?,?,.,.
Cc1ccc(NC(=O)CN2C(=O)NC3(CCCCCCC3)C2=O)cc1C,-10%,14%[11.6 µM],-6%,-24%,.,.
CC(C)c1ccc(NC(=O)c2ccccc2NC(=O)C2CC=CCC2C(=O)O)cc1 (stereo not drawn),3%,-4%,0%,-4%,33*,60*
COc1ccc(C(=O)c2sc3nc(-c4ccc(C)cc4)cc(C(F)(F)F)c3c2N)cc1,.,.,.,.,7,-6
CCCN(C(=O)CSc1nc2cc(S(=O)(=O)N(CC)CC)ccc2o1)C1CCS(=O)(=O)C1 (stereo not drawn),?,14%,?,5.2µM*,.,.
COP(=O)(OC)C(Nc1ccc(Cl)cc1)c1ccccc1 (stereo not drawn),0%,-1%,6%,0%,-2,.
O=C(CN(c1ccc2c(c1)OCCO2)S(=O)(=O)c1ccccc1)NCc1ccc(Cl)cc1,-26%,-6%,?,12µM*,-6,-9
COc1ccccc1NC(=O)c1cc(Cl)ccc1NC(=O)c1ccco1,?,29%,?,?,-2,12
CCCCN1CC(=O)N2[C@H]3c4ccccc4OC[C@@H]3[C@H](c3ccccc3)[C@]2(C)C1=O,?,-4%,?,5.9µM*,.,.
Cc1cccc(C)c1N1C(=O)c2ccccc2NC(=O)C1C(=O)NCC(C)C (stereo not drawn),.,12%,.,.,.,.
O=C(Nc1ccc(-c2csc(Nc3ccc(Cl)cc3)n2)cc1)c1cccc(C(F)(F)F)c1,?,-13%,11µM*,10µM*,-3,-5
C#CCNC(=O)C1=C[C@@H](c2ccc(C(F)(F)F)cc2)[C@H](CCCO)[C@@H](OCC)O1,?,7%,7%,12µM*,1,-10
Cc1cc(C)cc(N=Cc2[nH]c3ccc(Br)c(Cl)c3c2O)c1,1.5µM*,3%[2.32 µM],3%,?,-2,-19
Cc1cc(Br)c(NC(=O)CN2CC=C(c3ccccc3)CC2)c(Br)c1,-10%,20%,-4%,?,15,34
COc1ccc(-c2nnc(SC(C(=O)c3c[nH]c4ccccc34)c3ccccc3)n2N)cc1OC (stereo not drawn),8.3µM*,-15%,?,?,8,7
O=C(NCc1ccco1)c1ccc2ccccc2c1,36%,3%,-1%,84%,36*,79*
COc1ccccc1N1CCN(C(=O)/C=C/c2c(Cl)nc3ccccn23)CC1,?,13%,11µM*,39%,5,-16
Cc1ccc(-c2oc3ccccc3c(=O)c2O)cc1,3.7µM*,42%,6%,35%,14*,9
COc1cc(NC(=O)CN2C(=O)C(=O)N(C3CCCC3)C2=O)cc(OC)c1,5%,5%,-21%,-17%,.,.
O=[N+]([O-])c1ccc(Nc2nc(NCCO)nc(N3CCCC3)n2)cc1,?,-10%,?,53%[5.75 µM],5,-5
O=C1C=C(NCc2ccc3c(c2)OCO3)CC(c2ccccc2)C1 (stereo not drawn),1%,7%,-4%,-17%,-2,-15
COc1cc(S(=O)(=O)NCc2ccccn2)ccc1Cl,27%,29%,4%,17%,1,7
COc1ccc(C(=O)Nc2ccccn2)cc1,-2%,-4%,4%,7%,-4,9
Cc1cccc(NC(=O)CN2CCC(NC(=O)C3CCCCC3)CC2)c1C,6%,0%,-1%,4.1µM*,-2,-14
CCO[C@H]1OC(C(=O)NCc2ccccc2)=C[C@@H](c2ccc(Br)cc2)[C@@H]1CCCO,?,-8%,-27%,?,-3,-9
SMILES,Pf growth 48h,AMA1 RON2 block,HCV inhibitor,Pf growth 96h,CHX counter,Shiga toxin inh
CC(C)c1ccc(OCc2ccc(C(=O)O)o2)cc1,1µM*,-2%,21%,244%,35*,64*
Brc1ccc(Oc2ncc(CN3CCN(c4ccccc4)CC3)s2)cc1,.,?,-15%,?,-4,39
NNCc1ccccc1,.,32µM*,0%,.,.,.
COc1ccc(CCc2nnc(NS(C)(=O)=O)s2)cc1,0%,0%,7%,-29%,-2,-1
CCN(C(=O)COC(=O)c1cccnc1SC)c1c(N)n(Cc2ccccc2)c(=O)[nH]c1=O,-13%,2%,5%,4%,.,.
CSc1sc(C(=O)N2CCc3ccccc32)cc1S(=O)(=O)C(C)C,?,-11%,?,?,5,24
COc1ccc(CN2C(=O)c3ccccc3C2c2nnnn2C(C)C)cc1OC (stereo not drawn),.,0%,.,.,.,.
CC(C)(C)c1ccc2c(c1)OC(C(=O)N/N=C/c1ccc([N+](=O)[O-])o1)CO2 (stereo not drawn),?,16%,?,2.9µM*,-2,-5
Cc1ccccc1OCC(=O)Nc1ccccc1N1CCCCC1,?,8%,?,10µM*,-3,6
COc1c(F)c(F)c(C(=O)Nc2ccc(NC(=O)Cc3ccccc3)cc2)c(F)c1F,-1%,-18%,-4%,6%,-3,-2
COC(=O)C1=C(c2ccc(F)cc2OCc2ccccc2)C[C@@H]2CC[C@H]1N2C(=O)NCCCc1ccccc1,12µM*,-9%,10µM*,5.2µM*,.,.
CN(C)c1ccc(C=Cc2cnccn2)cc1,.,10%,8%,.,.,.
Cc1nc2ccc(NC(=O)c3cccc(C(F)(F)F)c3)cc2o1,10%,-2%,?,2%,21*,60
O=C(CS(=O)(=O)c1ccccc1)Nc1ccc(Cl)cn1,26%,-12%,4%,21%,14,67*
COc1ccc(/C(N)=N/OC(=O)c2cccc([N+](=O)[O-])c2C)cc1OC,.,-3%,?,13µM*,-3,-8
COc1ccccc1NC(=O)COC(=O)c1c[nH]c2ccccc12,?,0%,?,?,.,.
CCC(=O)Nc1sc2c(c1C#N)CCC2,22%,-4%,-21%,?,6,29
CC(CNc1nc2ccccc2n2cnnc12)c1ccccc1 (stereo not drawn),?,6%,?,24%,4,-10
CC(/C=N/NC(=O)c1cccnc1)=C\c1ccccc1,163%,-2%,3%,29%,49*,84*
Fc1cccc(F)c1-n1c(CN2CCCC2)csc1=S,?,-22%,?,5.9µM*,10,-13
Cc1occc1-c1nnc(SCC(=O)Nc2ccccn2)o1,238%,23%,24%,-20%,17*,38*
O=C(c1ccccc1)C1C(c2ccccc2)C1[N+](=O)[O-] (stereo not drawn),4%,-3%,0%,17%,-2,20

# High-throughput results deposited in PubChem by National Center for Advancing Translational Sciences (NCATS).
